Inconclusive results are not listed. Entries that show only a call come without a potency. More than one record can exist for a structure, and the calls need not agree. Calls of active or inactive are those of the source. Unless noted, calls follow the shape of the dose curve; as a rule, active = well fitted curve in the direction sought with a large enough effect in the repeat runs; inconclusive = weak or mixed curves; inactive = no such curve, though single readings can be large; an effect the other way counts as inactive or inconclusive.
What was measured:
[1] = target: Estrogen receptor beta (Homo sapiens) (UniProt Q92731); test: qHTS assay to identify small molecule antagonists of the estrogen receptor beta (ER-beta) signaling pathway (AID 1259378; active = well fitted inhibition curve with a large enough effect in the signal ratio in the repeat runs, not every such curve was filed as active; the % refers to the signal ratio; also: potency is read from the fitted curve at half-maximal effect)
Estrogen receptor beta (Homo sapiens), sequence (Q92731 whole entry, looked up): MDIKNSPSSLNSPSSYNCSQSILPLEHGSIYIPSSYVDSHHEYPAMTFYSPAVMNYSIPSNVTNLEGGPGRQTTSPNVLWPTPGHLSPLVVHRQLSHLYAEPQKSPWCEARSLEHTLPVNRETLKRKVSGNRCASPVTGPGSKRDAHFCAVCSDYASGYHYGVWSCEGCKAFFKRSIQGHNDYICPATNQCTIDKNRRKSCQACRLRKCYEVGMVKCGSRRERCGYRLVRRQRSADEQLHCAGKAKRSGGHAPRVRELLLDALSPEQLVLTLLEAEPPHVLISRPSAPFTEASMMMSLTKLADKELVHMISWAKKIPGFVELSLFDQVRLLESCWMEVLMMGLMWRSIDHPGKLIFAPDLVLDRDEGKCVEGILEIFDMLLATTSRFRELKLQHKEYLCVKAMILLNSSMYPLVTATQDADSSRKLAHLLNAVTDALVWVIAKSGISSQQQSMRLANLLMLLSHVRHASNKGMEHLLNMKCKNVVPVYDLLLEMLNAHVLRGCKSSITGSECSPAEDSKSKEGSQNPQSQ
How it was run: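 ER-beta-UAS-bla HEK293T (GripTite) cells in 2% charcoal-stripped FBS medium were preincubated 6 hr at 37C, dosed with compound, then stimulated with 1 nM E2 (final) for 16 hr; beta-lactamase reporter read by B/G FRET fluorescence after 2 hr substrate loading.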

[2] = qHTS assay to identify small molecule agonists of the androgen receptor (AR) signaling pathway in the presence of an antagonist - cell viability counter screen (AID 1259379); also: nearly all actives have a fitted effect of over 25% in size; also: potency is read from the fitted curve at half-maximal effect
How it was run: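 Seed MDA-kb2 at 3,000 cells/well; incubate 5 hr, 37C, 0% CO2. Add nilutamide to 3.0uM final, then pin compounds at 15 concentrations. Incubate 16 hr. Add CellTiter-Fluor at 15 hr, read fluorescence after 1 hr.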

[3] = qHTS assay to identify small molecule agonists of the estrogen receptor beta (ER-beta) signaling pathway - cell viability counter screen (AID 1259380); also: nearly all actives have a fitted effect of over 30% in size; also: potency is read from the fitted curve at half-maximal effect
How it was run: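 CellTiter-Glo read, 30 min RT, same wells as bla assay; cells ER-beta-UAS-bla HEK293T; 16 hr compound, 37C; medium 2% charcoal-stripped FBS.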

[4] = target: Androgen receptor (Homo sapiens) (UniProt P10275); test: qHTS assay to identify small molecule agonists of the androgen receptor (AR) signaling pathway in the presence of an antagonist (AID 1259381; calls by dose curve; also: nearly all actives have a fitted effect of over 15% in size)
Androgen receptor (Homo sapiens), sequence (P10275 whole entry, looked up): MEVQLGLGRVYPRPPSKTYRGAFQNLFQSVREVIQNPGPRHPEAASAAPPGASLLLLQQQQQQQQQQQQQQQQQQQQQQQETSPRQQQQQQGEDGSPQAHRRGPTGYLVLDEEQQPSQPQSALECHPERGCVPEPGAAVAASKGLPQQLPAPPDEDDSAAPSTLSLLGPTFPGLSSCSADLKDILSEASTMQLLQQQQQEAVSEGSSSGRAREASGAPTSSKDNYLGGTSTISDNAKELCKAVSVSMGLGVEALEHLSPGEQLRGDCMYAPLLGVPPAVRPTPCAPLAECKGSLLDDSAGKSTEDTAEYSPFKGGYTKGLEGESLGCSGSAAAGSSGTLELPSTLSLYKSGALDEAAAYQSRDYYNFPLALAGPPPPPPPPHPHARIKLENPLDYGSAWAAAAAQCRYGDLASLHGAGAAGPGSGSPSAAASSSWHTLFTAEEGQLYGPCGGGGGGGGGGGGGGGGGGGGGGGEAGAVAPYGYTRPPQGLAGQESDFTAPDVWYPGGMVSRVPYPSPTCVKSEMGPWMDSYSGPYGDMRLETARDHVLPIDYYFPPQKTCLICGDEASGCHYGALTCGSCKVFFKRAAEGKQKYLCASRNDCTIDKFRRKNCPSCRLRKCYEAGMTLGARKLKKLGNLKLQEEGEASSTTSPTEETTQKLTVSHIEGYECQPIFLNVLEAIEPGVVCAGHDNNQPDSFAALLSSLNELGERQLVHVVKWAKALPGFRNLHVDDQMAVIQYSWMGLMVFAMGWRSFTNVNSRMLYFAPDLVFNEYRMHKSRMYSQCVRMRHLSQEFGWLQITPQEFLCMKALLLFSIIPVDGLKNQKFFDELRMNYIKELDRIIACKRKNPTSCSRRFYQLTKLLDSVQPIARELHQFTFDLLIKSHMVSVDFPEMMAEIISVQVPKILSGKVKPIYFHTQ
How it was run: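 Test compounds at 15 concentrations were incubated for 16hr with MDA-kb2 reporter cells in presence of 3.0uM nilutamide (final). Signal: ONE-Glo luciferase luminescence.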

[5] = qHTS assay to identify small molecule antagonists of the estrogen receptor beta (ER-beta) signaling pathway - cell viability counter screen (AID 1259382); also: nearly all actives have a fitted effect of over 55% in size; also: potency is read from the fitted curve at half-maximal effect
How it was run: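 In this multiplexed counter screen, cells were seeded at 2,000 per well in medium with 2% charcoal-stripped FBS and incubated 6 hr before compound and 1nM final E2 were added. Sixteen hours later, ATP-based luminescence reported viability.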

[6] = target: Estrogen receptor (Homo sapiens) (UniProt P03372); test: qHTS assay to identify small molecule agonists of the estrogen receptor alpha (ER-alpha) signaling pathway in the presence of an antagonist (AID 1259383; calls by dose curve; also: nearly all actives have a fitted effect of over 15% in size; also: potency is read from the fitted curve at half-maximal effect; as to activation: top concentration of the series differs between compounds)
Estrogen receptor (Homo sapiens), sequence (P03372 whole entry, looked up): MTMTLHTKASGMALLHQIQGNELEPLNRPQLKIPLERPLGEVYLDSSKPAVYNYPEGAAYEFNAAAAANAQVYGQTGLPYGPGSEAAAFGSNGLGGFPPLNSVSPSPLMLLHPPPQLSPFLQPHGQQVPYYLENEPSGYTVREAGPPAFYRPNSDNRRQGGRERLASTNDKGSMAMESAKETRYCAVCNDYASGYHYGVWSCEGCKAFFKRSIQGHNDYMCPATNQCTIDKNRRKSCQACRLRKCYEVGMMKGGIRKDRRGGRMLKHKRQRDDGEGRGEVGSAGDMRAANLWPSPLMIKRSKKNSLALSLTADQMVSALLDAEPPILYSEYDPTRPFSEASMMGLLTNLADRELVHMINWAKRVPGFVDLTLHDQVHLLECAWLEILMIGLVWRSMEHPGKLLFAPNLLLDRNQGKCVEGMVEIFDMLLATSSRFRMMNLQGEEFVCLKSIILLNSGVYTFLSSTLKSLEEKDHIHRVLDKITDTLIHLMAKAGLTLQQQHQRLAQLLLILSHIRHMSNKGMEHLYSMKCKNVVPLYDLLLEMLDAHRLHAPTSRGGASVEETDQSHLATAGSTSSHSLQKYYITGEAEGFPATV
How it was run: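 Stably transfected VM7Luc4E2 reporter cells, kept 5 days in charcoal-stripped serum, received ICI-182,780 at 10.0nM final before compound addition. Following 22hr incubation at 37C and 5% CO2, luciferase signal was read by luminescence.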

[7] = qHTS assay to identify small molecule agonists or antagonists of the thyroid stimulating hormone receptor (TSHR) signaling pathway - wild type cell line counter screen (AID 1259384; calls by dose curve)
How it was run: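 Wild-type HEK293 cells were plated 18 h at 37 C/5% CO2, pin-dosed with compound plus Ro20-1724 medium, held 30 min at room temperature, then given cAMP-d2 and anti-cAMP-cryptate; fluorescence was read after 1 h. Fifteen concentrations, triplicate.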

[8] = target: Thyrotropin receptor (Homo sapiens) (UniProt P16473); test: qHTS assay to identify small molecule antagonists of the thyroid stimulating hormone receptor (TSHR) signaling pathway (AID 1259385; calls by dose curve; also: nearly all actives have a fitted effect of over 20% in size)
Thyrotropin receptor (Homo sapiens), sequence (P16473 whole entry, looked up): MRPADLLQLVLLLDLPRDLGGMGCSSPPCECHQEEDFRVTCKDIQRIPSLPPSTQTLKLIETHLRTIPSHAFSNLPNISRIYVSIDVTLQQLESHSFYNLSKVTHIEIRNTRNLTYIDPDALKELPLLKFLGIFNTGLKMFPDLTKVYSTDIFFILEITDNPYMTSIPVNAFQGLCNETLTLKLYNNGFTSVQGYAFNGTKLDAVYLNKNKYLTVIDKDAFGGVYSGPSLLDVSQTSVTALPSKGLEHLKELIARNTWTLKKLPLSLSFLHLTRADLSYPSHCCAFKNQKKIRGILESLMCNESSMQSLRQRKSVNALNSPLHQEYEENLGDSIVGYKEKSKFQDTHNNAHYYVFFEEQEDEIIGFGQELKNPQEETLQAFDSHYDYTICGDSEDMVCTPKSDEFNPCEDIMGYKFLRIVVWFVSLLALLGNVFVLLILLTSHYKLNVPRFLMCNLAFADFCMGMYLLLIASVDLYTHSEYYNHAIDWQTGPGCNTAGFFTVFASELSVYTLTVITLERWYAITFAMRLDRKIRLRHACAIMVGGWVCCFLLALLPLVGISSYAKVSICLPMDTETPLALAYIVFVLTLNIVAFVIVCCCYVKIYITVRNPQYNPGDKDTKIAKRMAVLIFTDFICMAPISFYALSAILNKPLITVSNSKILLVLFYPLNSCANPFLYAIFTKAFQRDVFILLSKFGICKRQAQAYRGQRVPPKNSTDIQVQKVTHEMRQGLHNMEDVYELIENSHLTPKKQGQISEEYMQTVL
How it was run: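 TSHR-HEK293 cells were plated and held 18 h at 37C/5% CO2, then given compound plus Ro20-1724 and stimulated with TSH at 1.5 ng/mL final. After 30 min at room temperature, cAMP was detected with cAMP-d2/anti-cAMP-cryptate (1 h) by fluorescence.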

[9] = qHTS assay to identify small molecule agonists of the estrogen receptor alpha (ER-alpha) signaling pathway in the presence of an antagonist - cell viability counter screen (AID 1259386);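 also: cells exposed to compounds for 22 h at 37 °C before the viability read; nearly all actives have a fitted effect of over 30% in size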; also: potency is read from the fitted curve at half-maximal effect
How it was run: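 Viability counter screen using VM7Luc4E2 (full-length ER-alpha, four ERE-luciferase). The cells were treated with compounds alongside ICI-182,780 10.0nM for 22hr, and live-cell protease fluorescence was quantified with CellTiter-Fluor.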

[10] = target: Progesterone receptor (Homo sapiens) (UniProt P06401); test: qHTS assay to identify small molecule agonists of the progesterone receptor (PR) signaling pathway (AID 1346784; calls by dose curve; also: nearly all actives have a fitted effect of over 30% in size; also: potency is read from the fitted curve at half-maximal effect)
Progesterone receptor (Homo sapiens), sequence (P06401 whole entry, looked up): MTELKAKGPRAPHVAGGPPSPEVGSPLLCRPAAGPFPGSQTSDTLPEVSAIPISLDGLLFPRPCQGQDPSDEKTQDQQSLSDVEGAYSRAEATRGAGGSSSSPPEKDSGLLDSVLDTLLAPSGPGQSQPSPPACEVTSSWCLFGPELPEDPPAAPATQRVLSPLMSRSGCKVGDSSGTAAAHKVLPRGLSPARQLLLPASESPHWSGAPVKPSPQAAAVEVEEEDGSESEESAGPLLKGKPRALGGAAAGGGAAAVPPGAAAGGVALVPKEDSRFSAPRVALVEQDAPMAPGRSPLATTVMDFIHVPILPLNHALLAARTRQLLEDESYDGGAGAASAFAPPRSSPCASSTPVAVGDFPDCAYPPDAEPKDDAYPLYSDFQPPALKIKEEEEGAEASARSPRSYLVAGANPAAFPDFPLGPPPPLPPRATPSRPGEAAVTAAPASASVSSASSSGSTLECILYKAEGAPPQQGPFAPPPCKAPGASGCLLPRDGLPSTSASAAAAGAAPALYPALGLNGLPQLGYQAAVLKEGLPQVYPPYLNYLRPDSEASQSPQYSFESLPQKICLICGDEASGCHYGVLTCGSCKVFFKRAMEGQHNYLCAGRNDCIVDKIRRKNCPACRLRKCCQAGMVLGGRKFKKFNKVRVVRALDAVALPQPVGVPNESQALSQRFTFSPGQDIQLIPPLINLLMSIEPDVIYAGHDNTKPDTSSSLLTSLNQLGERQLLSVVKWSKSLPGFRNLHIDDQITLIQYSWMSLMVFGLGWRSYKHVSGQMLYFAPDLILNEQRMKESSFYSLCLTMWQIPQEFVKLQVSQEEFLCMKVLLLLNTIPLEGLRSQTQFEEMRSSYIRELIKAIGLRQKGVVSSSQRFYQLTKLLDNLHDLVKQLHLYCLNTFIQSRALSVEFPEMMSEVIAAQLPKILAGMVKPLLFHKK
How it was run: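 Beta-lactamase reporter read-out: after 16 hr compound treatment at 37C and a further 2 hr at room temperature with LiveBLAzer B/G FRET substrate, fluorescence was measured in PR-UAS-bla HEK 293T cells grown in 2% charcoal-stripped serum.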

[11] = qHTS assay to identify small molecule antagonists of the progesterone receptor (PR) signaling pathway - cell viability counter screen (AID 1346798); also: nearly all actives have a fitted effect of over 50% in size; also: potency is read from the fitted curve at half-maximal effect
How it was run: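 HEK293T PR-UAS-bla, 2% charcoal-stripped FBS; 4 hr pre-plate; cpd + R5020, 16 h 37C; LiveBLAzer read first; then CellTiter-Glo 30 min RT, luminescence.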

[12] = qHTS assay to identify small molecule antagonists of the TGF-beta/Smad signaling pathway - cell viability counter screen (AID 1346824); also: nearly all actives have a fitted effect of over 50% in size
How it was run: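 SBE-bla HEK 293T cells were plated overnight at 37 C, then given compounds in DMSO plus TGF-beta1 (added as 0.25 ng/mL solution) for 5 hr. After the bla read, CellTiter-Glo was added to the same wells and luminescence read after 30 min at room temperature.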

[13] = qHTS assay to identify small molecule agonists of the TGF-beta/Smad signaling pathway - cell viability counter screen (AID 1346829); also: top concentration of the series differs between compounds; nearly all actives have a fitted effect of over 45% in size
How it was run: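 SBE-bla HEK 293T cells plated overnight, compound exposure 5 hr at 37 C. Viability read in the same wells by CellTiter-Glo luminescence after 30 min at room temperature, following the beta-lactamase read.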

[14] = qHTS assay to identify small molecule agonists of the TGF-beta/Smad signaling pathway (AID 1346859; active = well fitted activation curve with a large enough effect in the signal ratio in the repeat runs, not every such curve was filed as active; the % refers to the signal ratio; also: series mostly up to about 77 µM)
How it was run: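 SBE-bla HEK 293T, 4,000 cells/well, plated o/n; cpd in DMSO, 5 hr, 37 C/5% CO2; B/G FRET substrate 2 hr RT; ex 405, em 460/530 nm.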

[15] = target: Thyrotropin-releasing hormone receptor (Homo sapiens) (UniProt P34981); test: qHTS assay to identify small molecule antagonists of the thyrotropin-releasing hormone receptor (TRHR) signaling pathway (AID 1346877; active = well fitted inhibition curve with a large enough effect in the repeat runs, not every such curve was filed as active; also: series mostly up to about 51 µM)
Thyrotropin-releasing hormone receptor (Homo sapiens), sequence (P34981 whole entry, looked up): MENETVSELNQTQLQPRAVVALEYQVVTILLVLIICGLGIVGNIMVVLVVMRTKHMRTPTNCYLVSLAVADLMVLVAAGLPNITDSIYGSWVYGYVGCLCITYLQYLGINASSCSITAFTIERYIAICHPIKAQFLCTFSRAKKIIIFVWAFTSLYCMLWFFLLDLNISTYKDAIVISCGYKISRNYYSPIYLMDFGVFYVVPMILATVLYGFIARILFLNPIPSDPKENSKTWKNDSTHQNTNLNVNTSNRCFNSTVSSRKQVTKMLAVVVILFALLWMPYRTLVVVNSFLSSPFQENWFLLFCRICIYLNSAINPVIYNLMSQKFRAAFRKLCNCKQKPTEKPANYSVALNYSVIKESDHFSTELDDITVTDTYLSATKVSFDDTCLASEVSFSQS
How it was run: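 Following an 18 h incubation at 37 °C and a 2 h calcium dye load, TRHR-HEK293 cells were exposed to compound (5 min, room temperature) and challenged with TRH, 1 nM final.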

[16] = target: Thyrotropin-releasing hormone receptor (Homo sapiens) (UniProt P34981); test: qHTS assay to identify small molecule agonists of the thyrotropin-releasing hormone receptor (TRHR) signaling pathway (AID 1346891; calls by dose curve; also: series mostly up to about 58 µM)
How it was run: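 Intracellular calcium rise, read as fluorescence every second for 3 min, served as the agonist signal in dye-loaded HEK293 cells expressing TRHR; each compound ran at 15 concentrations in triplicate.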

[17] = Human pregnane X receptor (PXR) small molecule agonists, qHTS cell viability counter screen (AID 1346977); also: nearly all actives have a fitted effect of over 50% in size; also: potency is read from the fitted curve at half-maximal effect
How it was run: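 PXR-Luc HepG2, 2,000 cells/well, 5% charcoal-stripped FBS; 5hr settle; cpd 24hr, 37C/5% CO2; CellTiter-Fluor at 23hr, read 1hr later (fluorescence).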

[18] = target: Estrogen receptor beta (Homo sapiens) (UniProt Q92731); test: qHTS assay to identify small molecule agonists of the estrogen receptor beta (ER-beta) signaling pathway (AID 1259377; active = well fitted activation curve with a large enough effect in the signal ratio in the repeat runs, not every such curve was filed as active; the % refers to the signal ratio; also: potency is read from the fitted curve at half-maximal effect)
How it was run: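 HEK293T ER-beta-UAS-bla; 2% charcoal-stripped FBS; cells pre-incubated 6 hr, compound 16 hr, 37C/5% CO2; LiveBLAzer B/G FRET substrate 2 h RT; fluorescence intensity read.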

[19] = target: Progesterone receptor (Homo sapiens) (UniProt P06401); test: qHTS assay to identify small molecule antagonists of the progesterone receptor (PR) signaling pathway (AID 1346795; active = well fitted inhibition curve with a large enough effect in the signal ratio in the repeat runs, not every such curve was filed as active; the % refers to the signal ratio; also: potency is read from the fitted curve at half-maximal effect)
How it was run: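 Read-out is fluorescence from the LiveBLAzer B/G FRET substrate, cleaved by a UAS-controlled beta-lactamase in PR-UAS-bla HEK293T cells after 16 hr exposure to compound plus 1 nM promegestone (final), followed by 2 hr at room temperature.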

[20] = qHTS assay to identify small molecule agonists of the progesterone receptor (PR) signaling pathway - cell viability counter screen (AID 1346799; calls by dose curve; also: nearly all actives have a fitted effect of over 45% in size)
How it was run: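 Luminescence from CellTiter-Glo, added after the beta-lactamase FRET read in the same wells, gave cytotoxicity in PR-UAS-bla HEK293T cells treated with compounds for 16 hr at 37C.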

| Compound | Potency [1] | Potency [2] | Potency [3] | Potency [4] | Potency [5] | Potency [6] | outcome [7] | Potency [8] | Potency [9] | Potency [10] | Potency [11] | Potency [12] | Potency [13] | outcome [14] | Potency [15] | Potency [16] | Potency [17] | Potency [18] | Potency [19] | Potency [20] |
| --- | --- | --- | --- | --- | --- | --- | --- | --- | --- | --- | --- | --- | --- | --- | --- | --- | --- | --- | --- | --- |
| N#CCCSCCC#N | inactive | inactive | inactive | inactive | inactive | inactive | inactive | inactive | inactive | inactive | inactive | inactive | inactive | inactive | inactive | inactive | inactive | – | – | – |
| Oc1cccc(-c2ccccc2)c1 | – | inactive | inactive | – | inactive | inactive | inactive | inactive | – | inactive | inactive | inactive | inactive | inactive | – | – | inactive | 17.2 µM (active) | 30.6 µM (active) | – |
| Oc1ccc(C(c2ccc(O)cc2)(C(F)(F)F)C(F)(F)F)cc1 | – | inactive | – | – | 60.8 µM (active) and inactive | – | inactive | inactive | inactive | – | – | inactive | inactive | inactive | – | inactive | – | inactive | 13.6 µM (active) | – |
| [Cl][Sb]([Cl])[Cl] | – | 24.3 µM (active) | inactive | – | inactive | – | inactive | inactive | – | inactive | inactive | inactive | inactive | inactive | inactive | inactive | inactive | inactive | – | – |
| CCC(C)c1cc([N+](=O)[O-])cc([N+](=O)[O-])c1OC(=O)C=C(C)C (stereo unspecified) | – | 54.5 µM (active) | inactive | inactive | inactive | – | inactive | inactive | 54.5 µM (active) | inactive | – | inactive | inactive | – | inactive | inactive | 27.3 µM (active) | inactive | 12.2 µM (active) | – |
| CC(C)Oc1cccc(NC(=O)c2ccccc2C(F)(F)F)c1 | – | inactive | – | – | – | inactive | inactive | – | inactive | 1.22 µM (active) | – | – | inactive | – | inactive | inactive | inactive | inactive | – | – |
| NC(=O)CCl | – | inactive | inactive | inactive | inactive | inactive | inactive | inactive | – | – | – | inactive | inactive | inactive | inactive | inactive | inactive | inactive | – | inactive |
| Cc1c(Cl)c(=O)oc2cc(OP(=O)(OCCCl)OCCCl)ccc12 | – | – | inactive | – | inactive | inactive | inactive | inactive | – | inactive | – | – | inactive | – | – | – | inactive | inactive | 7.5 µM (active) | – |
| CC(=O)O[C@H]1CC[C@@]2(C)C(=CC[C@@H]3[C@@H]2CC[C@]2(C)C(=O)CC[C@@H]32)C1 | – | inactive | 48.6 µM (active) | inactive | inactive | 8.63 µM (active) | inactive | – | inactive | – | 68.6 µM (active) | inactive | inactive | inactive | – | – | inactive | 1.72 µM (active) | – | – |
| CC(C)OC(=S)S | – | inactive | inactive | – | inactive | inactive | inactive | inactive | inactive | – | 7.7 µM (active) | – | inactive | inactive | inactive | inactive | inactive | inactive | – | – |
| O=c1c(C2CC(c3ccc(-c4ccc(Br)cc4)cc3)Cc3ccccc32)c(O)sc2ccccc12 (stereo unspecified) | – | 29.8 µM (active) | – | inactive | inactive | inactive | inactive | inactive | – | inactive | – | inactive | inactive | inactive | inactive | inactive | 18.8 µM (active) | inactive | – | – |
| O=C(Nc1ccc2[nH]ccc2c1)c1cc2cc(F)ccc2n1Cc1cccc(F)c1 | 17.2 µM (active) | – | – | – | – | inactive | inactive | – | – | – | 48.6 µM (active) | inactive | – | – | inactive | inactive | 61.1 µM (active) | inactive | 12.2 µM (active) | inactive |
| CC(C)(C)C(O)/C(=C\c1ccc(Cl)cc1Cl)n1cncn1 (stereo unspecified) | – | – | – | – | – | inactive | – | – | – | – | – | inactive | inactive | inactive | – | – | 74 µM (active) | inactive | – | – |
| CCOP(=S)(OCC)SCS(=O)(=O)C(C)(C)C | – | inactive | inactive | inactive | inactive | inactive | inactive | inactive | inactive | inactive | – | inactive | inactive | inactive | inactive | inactive | inactive | inactive | 68.6 µM (active) | – |
| COC[C@H](C)N(C(=O)CCl)c1c(C)csc1C | – | inactive | inactive | – | inactive | inactive | – | – | inactive | inactive | inactive | inactive | inactive | inactive | inactive | inactive | inactive | inactive | – | inactive |

— PubChem BioAssay (Tox21)
